Measured values: PubChem BioAssay (EPA / NIEHS)
Results filed as inconclusive are left out. Calls of active or inactive are those of the source. Rule for the calls, unless noted: active = hit-call score of the fitted dose curve at least 0.9, where 1 is the maximum; inconclusive = response in the unintended direction; inactive = score below 0.9.

Experiments:
[1] = read-out: ABC Transporter (ABCB1), ABCB1 (gene 5243); assay: CLD_ABCB1_24hr: CellzDirect (CLD) Gene Expression Assay for ABC Transporter (ABCB1) at 24 hours (AID 2283684);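 for AC50: potency for increase in ABCB1 mRNA relative to DMSO vehicle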
Outline: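 ABCB1 mRNA induction versus 0.2% DMSO vehicle was read by qNPA chemiluminescence at 24 h. Cultured human hepatocytes from two donor preparations received daily fresh dosing, and phase-contrast cytotoxicity calls were annotated alongside the data.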

[2] = read-out: Cytochrome P450 2C19 (Homo sapiens) (UniProt P33261); assay: CLD_CYP2C19_24hr: CellzDirect (CLD) Gene Expression Assay for xenobiotic metabolism (CYP2C19) at 24 hours (AID 2283687);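 note: activity means mRNA induction above DMSO vehicle baseline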
Outline: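 CYP2C19 mRNA was quantified by qNPA chemiluminescence after 24 h of daily dosing of cultured human primary hepatocytes from two donors; vehicle was 0.2% DMSO, and increases over DMSO baseline were fitted.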

[3] = read-out: Cytochrome P450 3A4 (Homo sapiens) (UniProt P08684); assay: CLD_CYP3A4_24hr: CellzDirect (CLD) Gene Expression Assay for xenobiotic metabolism (CYP3A4) at 24 hours (AID 2283689)
Outline: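 CYP3A4 mRNA induction read by quantitative nuclease protection (chemiluminescence) 24 hr after dosing. Cultured human hepatocytes (two donor preparations) treated daily, vehicle 0.2% DMSO; phase-contrast morphology annotates cytotoxicity.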

[4] = read-out: HMG-CoA synthase (HMGCS2), HMGCS2 (gene 3158); assay: CLD_HMGCS2_24hr: CellzDirect (CLD) Gene Expression Assay for HMG-CoA synthase (HMGCS2) at 24 hours (AID 2283691)
Outline: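 qNPA with S1 nuclease digestion and chemiluminescent detection gave HMGCS2 transcript levels, fitted upward against 0.2% DMSO vehicle. Cultured human hepatocytes (two donors) received fresh compound daily and were harvested at 24 h; phase-contrast morphology flagged cytotoxicity.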

[5] = read-out: ABC Transporter (ABCB1), ABCB1 (gene 5243); assay: CLD_ABCB1_48hr: CellzDirect (CLD) Gene Expression Assay for ABC Transporter (ABCB1) at 48 hours (AID 2283695);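 for AC50: potency for induction meaning increase of mRNA over DMSO vehicle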
Outline: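 ABCB1 mRNA was measured by quantitative nuclease protection assay (chemiluminescence) 48 h after dosing. Human hepatocyte cultures from two separate donors received fresh dosing solutions daily for two days, with 0.2% DMSO as vehicle. Positive-direction fit against DMSO.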

[6] = read-out: glucuronosyltransferase (UGT1A1), UGT1A1 (gene 54658); assay: CLD_UGT1A1_24hr: CellzDirect (CLD) Gene Expression Assay for glucuronosyltransferase (UGT1A1) at 24 hours (AID 2283696)
Outline: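 UGT1A1 transcript induction was measured by quantitative nuclease protection assay (chemiluminescence) in human hepatocyte cultures 24 h after daily fresh dosing, with 0.2% DMSO as vehicle and baseline.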

[7] = CLD_ACTIN_48hr: CellzDirect (CLD) Gene Expression Assay for Baseline Control (Actin) at 48 hours (AID 2283702)
Outline: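 Background-control actin mRNA read by qNPA chemiluminescence at 48 h. Human hepatocyte cultures from two donors received fresh multi-concentration chemical doses daily for two days; 0.2% DMSO served as vehicle baseline.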

[8] = read-out: xenobiotic metabolism (CYP1A2), CYP1A2 (gene 1544); assay: CLD_CYP1A2_48hr: CellzDirect (CLD) Gene Expression Assay for xenobiotic metabolism (CYP1A2) at 48 hours (AID 2283703)
Outline: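 Cytotoxicity was flagged yes/no from morphology, while CYP1A2 transcript induction was detected by qNPA chemiluminescence after a 48-hour exposure. Human primary hepatocyte cultures from separate donors received fresh dosing solutions daily over two days, with 0.2% DMSO as vehicle and baseline.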

[9] = read-out: Glyceraldehyde-3-phosphate dehydrogenase (Homo sapiens) (UniProt P04406); assay: CLD_GAPDH_48hr: CellzDirect (CLD) Gene Expression Assay for Baseline Control (Glyceraldehyde 3-phosphate dehydrogenase) at 48 hours (AID 2283706);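 note: active means higher GAPDH mRNA than DMSO vehicle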
Outline: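 GAPDH baseline-control readout: qNPA chemiluminescent mRNA quantitation in human liver primary cells 48 h after daily dosing on two consecutive days, vehicle 0.2% DMSO; gain of signal fitted against DMSO, cytotoxicity flagged by phase-contrast morphology.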

[10] = read-out: alkyl and aryl transferase (GSTA2), GSTA2 (gene 2939); assay: CLD_GSTA2_48hr: CellzDirect (CLD) Gene Expression Assay for alkyl and aryl transferase (GSTA2) at 48 hours (AID 2283708);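 note: active means mRNA induction above DMSO vehicle baseline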
Outline: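 GSTA2 mRNA quantified by qNPA chemiluminescence in human primary hepatocyte lysates after 48 h of daily fresh chemical dosing. Increases fitted against 0.2% DMSO vehicle baseline; cytotoxicity from morphology annotated yes/no.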

[11] = read-out: glucuronosyltransferase (UGT1A1), UGT1A1 (gene 54658); assay: CLD_UGT1A1_48hr: CellzDirect (CLD) Gene Expression Assay for glucuronosyltransferase (UGT1A1) at 48 hours (AID 2283709);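 note: actives increase expression relative to DMSO so potency refers to induction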
Outline: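 Quantitative nuclease protection assay (chemiluminescent) for UGT1A1 mRNA at 48 h in human hepatocyte cultures from two donors, redosed daily with fresh solutions. Induction fitted relative to 0.2% DMSO; phase-contrast morphology annotated cytotoxicity.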

[12] = read-out: sulfotransferase (SULT2A), SULT2A1 (gene 6822); assay: CLD_SULT2A_48hr: CellzDirect (CLD) Gene Expression Assay for sulfotransferase (SULT2A) at 48 hours (AID 2283710);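 note: hits raise SULT2A1 transcript above the 0.2% DMSO vehicle baseline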
Outline: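 SULT2A1 transcript measured by qNPA chemiluminescence in human primary hepatocyte cultures after 48 h, with fresh dosing solutions on two consecutive days; gain-of-signal fitting against 0.2% DMSO vehicle; cytotoxicity annotated from phase-contrast morphology.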

[13] = read-out: organic anion transporter (SLCO1B1), SLCO1B1 (gene 10599); assay: CLD_SLCO1B1_24hr: CellzDirect (CLD) Gene Expression Assay for organic anion transporter (SLCO1B1) at 24 hours (AID 2283690)
Outline: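 SLCO1B1 mRNA induction read at 24 h by quantitative nuclease protection assay (chemiluminescence), analyzed against DMSO baseline. Human hepatocyte cultures from separate donors received fresh dosing solutions daily; vehicle 0.2% DMSO; cytotoxicity flagged by phase-contrast morphology.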

[14] = read-out: sulfotransferase (SULT2A), SULT2A1 (gene 6822); assay: CLD_SULT2A_24hr: CellzDirect (CLD) Gene Expression Assay for sulfotransferase (SULT2A) at 24 hours (AID 2283694)
Outline: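 mRNA is measured by qNPA: probe hybridisation, S1 nuclease digestion, chemiluminescence, in lysates from human primary hepatocytes harvested 24 h after daily dosing. Vehicle was 0.2% DMSO. Phase-contrast microscopy flagged cytotoxicity (yes/no).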

[15] = read-out: Broad substrate specificity ATP-binding cassette transporter ABCG2 (Homo sapiens) (UniProt Q9UNQ0); assay: CLD_ABCG2_48hr: CellzDirect (CLD) Gene Expression Assay for ABC Transporter (ABCG2) at 48 hours (AID 2283704);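 for AC50: potency for induction of ABCG2 mRNA above the DMSO baseline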
Outline: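 ABCG2 transcript measured at 48 h by quantitative nuclease protection (chemiluminescent) and fitted for increase relative to 0.2% DMSO. Hepatocyte cultures from separate donors got fresh compound daily over two days; morphology annotated cytotoxicity.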

[16] = read-out: organic anion transporter (SLCO1B1), SLCO1B1 (gene 10599); assay: CLD_SLCO1B1_48hr: CellzDirect (CLD) Gene Expression Assay for organic anion transporter (SLCO1B1) at 48 hours (AID 2283707)
Outline: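 SLCO1B1 transcript quantified by qNPA with chemiluminescent readout after 48 h of once-daily chemical exposure. Cultured human primary hepatocytes came from two donors, with 0.2% DMSO vehicle; positive-direction fitting against DMSO, cytotoxicity flagged by morphology.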

[17] = read-out: HMG-CoA synthase (HMGCS2), HMGCS2 (gene 3158); assay: CLD_HMGCS2_48hr: CellzDirect (CLD) Gene Expression Assay for HMG-CoA synthase (HMGCS2) at 48 hours (AID 2283711)
Outline: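 mRNA induction read by qNPA chemiluminescence, 48 h after dosing. Cultured primary human liver cells (two donor preparations) received fresh compound daily over two days against 0.2% DMSO vehicle; morphology-based cytotoxicity noted alongside.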

[18] = read-out: Cytochrome P450 2B6 (Homo sapiens) (UniProt P20813); assay: CLD_CYP2B6_48hr: CellzDirect (CLD) Gene Expression Assay for xenobiotic metabolism (CYP2B6) at 48 hours (AID 2283699);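 note: actives raise transcript level above DMSO so potency reflects induction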
Outline: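 CYP2B6 transcript induction, read by quantitative nuclease protection (S1 digestion, chemiluminescent detection) 48 h after dosing, is fitted upward against 0.2% DMSO. Cultured human liver primary cells, two donor preparations, received fresh chemical daily over multiple concentrations.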

[19] = STM_H9_CystineISnorm_perc: Stemina devTOX quickPredict H9 human embryonic stem cell (hESC)-based Assay for Cystine (CYSS) Metabolite Biomarker, Normalized (AID 2283713; active = hit-call score of the fitted dose curve at least 0.9, where 1 is the maximum; inactive = score below 0.9)
Outline: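 Cells are held undifferentiated and treated for 72h, receiving fresh medium with compound every 24h. Cystine secreted during the final day is quantified by UPLC-HRMS against a labeled spike-in, then expressed relative to the DMSO vehicle median.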

Measured: AC50

Sequence of Broad substrate specificity ATP-binding cassette transporter ABCG2 (Homo sapiens) (Q9UNQ0 whole entry, looked up): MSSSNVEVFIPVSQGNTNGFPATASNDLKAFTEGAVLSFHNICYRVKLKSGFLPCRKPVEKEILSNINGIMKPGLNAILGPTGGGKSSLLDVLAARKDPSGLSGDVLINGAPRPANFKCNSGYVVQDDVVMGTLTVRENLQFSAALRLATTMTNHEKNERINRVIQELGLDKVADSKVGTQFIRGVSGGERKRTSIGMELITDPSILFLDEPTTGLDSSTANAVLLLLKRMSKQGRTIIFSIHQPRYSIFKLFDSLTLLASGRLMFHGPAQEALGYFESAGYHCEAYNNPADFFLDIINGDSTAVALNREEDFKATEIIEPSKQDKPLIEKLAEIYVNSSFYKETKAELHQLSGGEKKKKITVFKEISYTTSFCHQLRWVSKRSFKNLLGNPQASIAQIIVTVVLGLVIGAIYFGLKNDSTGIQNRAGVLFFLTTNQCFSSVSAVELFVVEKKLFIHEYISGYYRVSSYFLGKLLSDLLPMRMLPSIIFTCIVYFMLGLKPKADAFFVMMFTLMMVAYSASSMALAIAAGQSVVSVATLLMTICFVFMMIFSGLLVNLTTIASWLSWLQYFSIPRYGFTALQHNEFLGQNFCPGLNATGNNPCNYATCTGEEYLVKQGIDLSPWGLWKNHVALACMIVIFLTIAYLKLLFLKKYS
Sequence of Glyceraldehyde-3-phosphate dehydrogenase (Homo sapiens) (P04406 whole entry, looked up): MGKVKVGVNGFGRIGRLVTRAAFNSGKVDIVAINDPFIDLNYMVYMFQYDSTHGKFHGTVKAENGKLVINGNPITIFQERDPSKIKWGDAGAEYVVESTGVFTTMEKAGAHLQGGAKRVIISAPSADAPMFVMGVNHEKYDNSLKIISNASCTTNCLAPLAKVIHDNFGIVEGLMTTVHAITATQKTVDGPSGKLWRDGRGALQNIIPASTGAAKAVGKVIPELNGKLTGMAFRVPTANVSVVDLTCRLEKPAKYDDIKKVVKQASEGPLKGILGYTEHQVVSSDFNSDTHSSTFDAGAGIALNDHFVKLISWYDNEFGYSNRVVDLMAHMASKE
Sequence of Cytochrome P450 3A4 (Homo sapiens) (P08684 whole entry, looked up): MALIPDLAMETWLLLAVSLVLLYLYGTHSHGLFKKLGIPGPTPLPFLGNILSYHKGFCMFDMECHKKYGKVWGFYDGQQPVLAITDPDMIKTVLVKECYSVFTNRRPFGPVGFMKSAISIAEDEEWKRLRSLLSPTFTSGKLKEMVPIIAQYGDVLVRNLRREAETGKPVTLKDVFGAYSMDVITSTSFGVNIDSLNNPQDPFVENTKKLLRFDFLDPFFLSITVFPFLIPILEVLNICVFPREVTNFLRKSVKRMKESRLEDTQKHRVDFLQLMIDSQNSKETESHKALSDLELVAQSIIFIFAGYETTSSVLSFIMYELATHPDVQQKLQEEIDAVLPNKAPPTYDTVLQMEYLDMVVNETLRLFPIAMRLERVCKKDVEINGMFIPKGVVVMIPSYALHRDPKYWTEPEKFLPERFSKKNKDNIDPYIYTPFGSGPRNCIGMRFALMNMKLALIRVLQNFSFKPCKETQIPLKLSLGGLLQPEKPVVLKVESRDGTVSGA
Sequence of Cytochrome P450 2C19 (Homo sapiens) (P33261 whole entry, looked up): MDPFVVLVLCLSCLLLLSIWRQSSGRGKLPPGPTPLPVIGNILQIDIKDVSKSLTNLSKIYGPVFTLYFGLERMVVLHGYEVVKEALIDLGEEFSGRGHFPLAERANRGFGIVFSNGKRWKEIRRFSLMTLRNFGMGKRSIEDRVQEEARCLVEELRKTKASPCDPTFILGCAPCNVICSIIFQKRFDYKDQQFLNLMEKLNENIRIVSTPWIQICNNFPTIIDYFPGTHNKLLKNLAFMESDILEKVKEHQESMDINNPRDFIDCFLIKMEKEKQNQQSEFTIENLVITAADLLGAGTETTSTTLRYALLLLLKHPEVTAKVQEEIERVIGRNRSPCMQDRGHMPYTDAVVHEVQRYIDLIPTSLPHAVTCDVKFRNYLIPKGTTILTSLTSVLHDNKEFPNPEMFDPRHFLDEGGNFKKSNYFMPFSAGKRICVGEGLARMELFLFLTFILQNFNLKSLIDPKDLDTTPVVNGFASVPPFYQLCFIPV

COC(=O)c1ccc(CNS(C)(=O)=O)cc1S(=O)(=O)NC(=O)Nc1nc(OC)cc(OC)n1
not listed: [13] | [14] | [15] | [16] | [17] | [18] | [19]
inactive: all other assays above

CCCOC(=O)NCCCN(C)C
not listed: [2] | [11] | [18] | [19]
inactive: all other assays above

COC(=O)c1cccc(C)c1S(=O)(=O)NC(=O)Nc1nc(OCC(F)(F)F)nc(N(C)C)n1
active: [3] 20 µM | [18] 5.1 µM | [8] 5.82 µM
inactive: [1] | [13] | [14] | [6] | [9] | [16] | [17]

S=C(S)NCCNC(=S)S.[Mn+2].[S-]C([S-])=NCCN=C([S-])[S-].[Zn+2]
inactive: [2] | [3] | [18] | [9] | [19]
active: [1] 1.5 µM | [5] 1.06 µM | [15] 3.67 µM

CCOC(=O)[C@H](C)Oc1ccc(Oc2nc3ccc(Cl)cc3o2)cc1
inactive: [13] | [14] | [6] | [7] | [9] | [16] | [10] | [12] | [17]
active: [8] 20 µM

CCCCCOC(=O)COc1cc(N2C(=O)C3=C(CCCC3)C2=O)c(F)cc1Cl
active: [3] 4.01 µM
not listed: [2] | [4] | [11] | [12] | [13] | [16] | [17]
inactive: all other assays above

COC(=O)c1c(Cl)nn(C)c1S(=O)(=O)NC(=O)Nc1nc(OC)cc(OC)n1
active: [3] 4.62 µM | [8] 1.13 µM
not listed: [2] | [11] | [13] | [15] | [16] | [19]
inactive: all other assays above

OB(O)O
not listed: [2] | [10] | [11] | [13] | [15]
inactive: all other assays above

S=C([S-])NCCNC(=S)[S-].[Mn+2]
active: [5] 1.9 µM | [15] 3.4 µM
inactive: [1] | [3] | [7] | [9] | [19]

C=CCOC(Cn1ccnc1)c1ccc(Cl)cc1Cl (configuration not stated)
active: [5] 36.9 µM | [18] 0.163 µM | [15] 34.9 µM | [10] 36.7 µM
inactive: [1] | [6] | [7] | [9] | [19]

CCCN(CCC)c1c([N+](=O)[O-])cc(C(F)(F)F)c(N)c1[N+](=O)[O-]
inactive: [1] | [14] | [5] | [10] | [12] | [19]
active: [3] 8.44 µM | [6] 8.82 µM | [18] 3.56 µM | [8] 2.63 µM

c1ccc2[nH]c(-c3cscn3)nc2c1
active: [8] 1.36 µM
inactive: [18] | [17]

O=C(O)C1(C(=O)Nc2ccc(Cl)cc2Cl)CC1
inactive: [3] | [14] | [5] | [7] | [8] | [9] | [17] | [19]
active: [4] 34.9 µM | [6] 20 µM

CCCCC(CC)COC(=O)c1ccccc1C(=O)O (configuration not stated)
active: [18] 20 µM | [19] 250 µM
not listed: [2] | [3] | [7] | [11] | [15]
inactive: all other assays above
